Experimental data published in PubChem BioAssay (NCATS).
Unmarked numbers belong to inactive results. Results filed as inconclusive are left out. Entries that show only a call come without a potency. The source made the active and inactive calls. Unless noted, the call rests on the fitted dose curve; in most records, active means well fitted curve in the direction sought with a large enough effect; inconclusive means small, poorly fitted or top-dose-only effect, or another doubt; inactive means no such curve, though single readings can be large; an effect the other way counts as inactive or inconclusive.

Assays:
[1] = target: Protein phosphatase 1D (Homo sapiens) (UniProt O15297); experiment: RapidFire Mass Spectrometry qHTS Assay for Modulators of WT P53-Induced Phosphatase 1 (WIP1) (AID 1347424); further: series mostly up to about 63 µM
Procedure, shortened: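 RapidFire MS readout of dephosphorylated VEPPL-S-QETFS product, with 1 uM isotope-labelled peptide standard. Reaction: 10 nM WIP1, 2 uM phosphopeptide substrate, 5 min, room temperature, after 1 h compound preincubation; stopped with 0.5% formic acid.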

[2] = target: Protein phosphatase 1D (Homo sapiens) (UniProt O15297); experiment: Rhodamine-PBP qHTS Assay for Modulators of WT P53-Induced Phosphatase 1 (WIP1) (AID 1347425)
Procedure, shortened: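 Read-out: Rhodamine-PBP fluorescence (ex 525/em 598 nm) for released Pi, read each minute for 11 min after adding 10 uM VEPPL-pS-QETFS; signal taken as f1 minus pre-substrate f0. Enzyme 5 nM WIP1 with 1 hr room-temperature compound preincubation.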

[3] = Primary qHTS for inhibitors of La Crosse Virus (LACV) - induced cell death in SH-SY5Y cells (AID 1508616);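 further: top concentration of the series differs between compounds; higher means more rescue of cells from virus-induced death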
Procedure, shortened: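 Rescue of virus-induced death was read as ATPLite luminescence after 6 days at 37C, scaled between DMSO wells with LACV and without virus. Cells were SH-SY5Y, 6000/well, infected at 0.01 MOI after compound addition.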

[4] = target: Calcium and integrin-binding protein 1 (Homo sapiens) (UniProt Q99828); experiment: Validation qHTS for Identification of Calcium Integrin Binding protein 1 (CIB1) Competitor (AID 1508618)
Procedure, shortened: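 CIB1-GST (1 uM final) in 5 mM HEPES pH 7.4, 125 mM NaCl, 5 mM CaCl2, 0.01% Tween20 was preincubated 15 min at room temperature with compound (up to 114 uM), then FITC-alphaIIb peptide (100 nM) added for 15 min; fluorescence polarization read.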

[5] = target: Calcium and integrin-binding protein 1 (Homo sapiens) (UniProt Q99828); experiment: Primary qHTS for Identification of Calcium Integrin Binding Protein 1 (CIB1) Competitor (AID 1508620);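 further: GST tagged CIB1 binding a fluorescein labelled alphaIIb integrin peptide tracer; top concentration of the series differs between compounds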
Procedure, shortened: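 Fluorescence polarization competition: GST-tagged CIB1 (1 uM final) preincubated with compound 15 min at room temperature, then FITC-labelled alphaIIb peptide (100 nM final) added. After 15 min at room temperature, polarization read at Ex 480/Em 540.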

[6] = Counterscreen qHTS for small molecule stabilizers of the endoplasmic reticulum resident proteome: GLuc-NoTag assay (AID 1508627); further: series mostly up to about 76 µM
Procedure, shortened: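 Counterscreen line: SH-SY5Y-GLuc-NoTag. Seed, 5 h; compound, 19 h; thapsigargin 100 nM, 4 h; 37C/5% CO2. Readout: secreted GLuc luminescence, coelenterazine 0.07x final, no lysis.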

[7] = Confirmatory qHTS for small molecule stabilizers of the endoplasmic reticulum resident proteome: Secreted ER Calcium Modulated Protein (SERCaMP) assay (AID 1508628); further: potency means the concentration at half of the fitted maximal effect; nearly all actives have a fitted effect of over 40% in size
Procedure, shortened: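 Reporter secretion upon ER calcium depletion (100 nM thapsigargin, 4 h, 37C) is measured as medium luminescence with coelenterazine, after 16 h compound pretreatment of SH-SY5Y-GLuc-SERCaMP cells; primary at three concentrations up to 38.3 uM, follow-up at 11 (up to 76.6 uM).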

[8] = target: Cytochrome P450 2D6 (Homo sapiens) (UniProt P10635); experiment: Cytochrome P450 family 2 subfamily D member 6 (CYP2D6) small molecule antagonists: luciferase biochemical (cell-free) qHTS assay (AID 1645840; active means well fitted curve in the direction sought with a large enough effect in the repeat runs; an effect the other way counts as inactive or inconclusive; further: nearly all actives have a fitted effect of over 55% in size; further: potency means the concentration at half of the fitted maximal effect)
Procedure, shortened: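 P450-Glo CYP2D6 system: proluciferin substrate converted by enzyme to luciferin, read by luminescence proportional to activity. Enzyme-substrate mix with compound 10 min at room temperature, then NADPH regeneration 1 h before detection reagent.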

[9] = target: Cytochrome P450 2C9 (Homo sapiens) (UniProt P11712); experiment: Cytochrome P450 family 2 subfamily C member 9 (CYP2C9) small molecule antagonists: luciferase biochemical (cell-free) qHTS assay (AID 1645842; active means well fitted curve in the direction sought with a large enough effect in the repeat runs; an effect the other way counts as inactive or inconclusive; further: series mostly up to about 57 µM; nearly all actives have a fitted effect of over 55% in size)
Procedure, shortened: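 P450-Glo CYP2C9 system: proluciferin substrate with enzyme in mix containing 0.4% BSA, 10 min at room temperature, then NADPH regeneration solution added and incubated 1 h at 37C. Detection reagent stopped reaction; luminescence read after 20 min as RLU.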

[10] = target: Papain (Carica papaya) (UniProt P00784); experiment: Primary qHTS assay for inhibitors of the protease papain (AID 1645873);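 further: papain turnover of Z-FR-AMC read as the AMC fluorescence gain over 10 min; series mostly up to about 50 µM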
[11] = Validation qHTS assay for inhibitors of Activation Induced Cytidine Deaminase (AID): UDG Counterscreen signal (AID 1347427)
Procedure, shortened: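 Fluorescence at 560 nm excitation, 665 nm emission reports UDG signal after 250 mM NaOH (2x) addition and 30 min. Enzymes (AID 1 uM, UDG 2 U/mL, at 4/3x) preincubated 10 min with compound, then 4 h with 4x 250 nM DJC20/DJC23 substrate at room temperature.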

[12] = target: Single-stranded DNA cytosine deaminase (Homo sapiens) (UniProt Q9GZX7); experiment: Validation qHTS assay for inhibitors of Activation Induced Cytidine Deaminase (AID): AID signal (AID 1347429)
Procedure, shortened: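 Compounds (final up to 114 uM) preincubated with AID plus UDG; 250 nM DJC20/DJC23 substrate mix (4x stock) added, 4 hr at room temperature, then NaOH, 30 min. Read 1 fluorescence at 540 nm excitation, 590 nm emission.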

[13] = A High-Content qHTS Against Drug Library for the Identification of Small Molecules that Inhibit DYT1 Early Onset Primary Dystonia-Associated Cell Pathology (AID 1645839; calls by dose curve; further: series mostly up to about 46 µM)
Procedure, shortened: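 Cells were seeded and left for 24 h, then dosed with compound alongside tetracycline induction of mutant EGFP-TorsinA. They were incubated for 48 h, fixed in 4% paraformaldehyde, permeabilized and imaged for mislocalization (%pathology) and cell count.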

[14] = Primary qHTS for inhibitors of nuclear receptor binding SET domain protein 2 (NSD2) in an isogenic RCH-ACV NSD2 p.E1099K mutant (9B) (AID 1645876); further: nearly all actives have a fitted effect of over 70% in size; further: potency means the concentration at half of the fitted maximal effect
[15] = Primary qHTS for small molecule stabilizers of the endoplasmic reticulum resident proteome: Secreted ER Calcium Modulated Protein (SERCaMP) assay (AID 1508630)
Procedure, shortened: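 The SH-SY5Y reporter protocol was run at 3 concentrations up to 38.3 uM (primary) or 11 concentrations (follow-up): 16 h compound, 100 nM thapsigargin for 4 h, then extracellular luciferase luminescence.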

[16] = Primary qHTS for inhibitors of nuclear receptor binding SET domain protein 2 (NSD2) in an RCH-ACV wild type WT cells (2C) (AID 1645877); further: nearly all actives have a fitted effect of over 70% in size
[17] = target: Calcium and integrin-binding protein 1 (Homo sapiens) (UniProt Q99828); experiment: Confirmatory qHTS for Identification of Calcium Integrin Binding Protein 1 (CIB1) Competitor (AID 1508617); further: nearly all actives have a fitted effect of over 65% in size
Procedure, shortened: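 Fluorescence polarization competition: CIB1-GST (1 uM final) in 5 mM HEPES pH 7.4, 125 mM NaCl, 5 mM CaCl2, 0.01% Tween20 preincubated 15 min RT with compound (up to 114 uM), then FITC-alphaIIb peptide (100 nM) added, 15 min RT.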

[18] = target: Cytochrome P450 3A4 (Homo sapiens) (UniProt P08684); experiment: Cytochrome P450 family 3 subfamily A member 4 (CYP3A4) small molecule antagonists: luciferase qHTS assay (AID 1645841; active means well fitted curve in the direction sought with a large enough effect in the repeat runs; an effect the other way counts as inactive or inconclusive; further: nearly all actives have a fitted effect of over 45% in size)
Procedure, shortened: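 P450-Glo CYP3A4 enzyme with proluciferin substrate preincubated 10 min with compound at room temperature, then NADPH regeneration 1 h. Luciferin detection reagent added for 20 min; luminescence recorded. Ketoconazole positive control.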

Sequence of Papain (Carica papaya) (P00784 whole entry, looked up): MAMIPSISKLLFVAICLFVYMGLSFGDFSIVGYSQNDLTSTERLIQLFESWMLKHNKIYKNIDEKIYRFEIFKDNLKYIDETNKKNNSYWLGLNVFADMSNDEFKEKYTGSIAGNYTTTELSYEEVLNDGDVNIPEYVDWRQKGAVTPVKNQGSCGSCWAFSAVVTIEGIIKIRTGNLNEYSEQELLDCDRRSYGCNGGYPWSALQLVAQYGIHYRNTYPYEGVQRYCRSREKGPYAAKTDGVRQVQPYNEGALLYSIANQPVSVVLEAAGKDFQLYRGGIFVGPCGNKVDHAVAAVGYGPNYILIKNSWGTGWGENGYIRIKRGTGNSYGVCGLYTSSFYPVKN
Sequence of Protein phosphatase 1D (Homo sapiens) (O15297 whole entry, looked up): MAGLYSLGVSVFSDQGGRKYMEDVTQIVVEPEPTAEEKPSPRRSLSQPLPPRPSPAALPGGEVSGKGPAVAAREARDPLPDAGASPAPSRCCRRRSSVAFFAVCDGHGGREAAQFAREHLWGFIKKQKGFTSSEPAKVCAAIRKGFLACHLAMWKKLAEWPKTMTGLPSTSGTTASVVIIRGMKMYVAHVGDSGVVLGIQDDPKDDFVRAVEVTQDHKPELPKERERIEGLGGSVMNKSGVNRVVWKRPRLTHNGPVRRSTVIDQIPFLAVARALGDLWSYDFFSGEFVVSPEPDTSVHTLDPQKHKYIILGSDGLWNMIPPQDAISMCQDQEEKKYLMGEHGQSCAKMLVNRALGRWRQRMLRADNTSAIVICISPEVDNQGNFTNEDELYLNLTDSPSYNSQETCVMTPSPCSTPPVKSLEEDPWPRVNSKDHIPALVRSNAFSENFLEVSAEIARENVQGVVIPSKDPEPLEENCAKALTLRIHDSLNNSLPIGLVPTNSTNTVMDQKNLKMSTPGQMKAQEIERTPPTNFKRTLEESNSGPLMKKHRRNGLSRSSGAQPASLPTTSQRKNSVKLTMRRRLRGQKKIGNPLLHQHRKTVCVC
Sequence of Calcium and integrin-binding protein 1 (Homo sapiens) (Q99828 whole entry, looked up): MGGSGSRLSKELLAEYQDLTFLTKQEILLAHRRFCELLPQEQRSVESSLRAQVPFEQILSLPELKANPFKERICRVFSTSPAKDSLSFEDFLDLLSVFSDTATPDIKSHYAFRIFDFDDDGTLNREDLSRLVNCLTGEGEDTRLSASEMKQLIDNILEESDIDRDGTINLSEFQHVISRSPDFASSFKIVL
Sequence of Cytochrome P450 2C9 (Homo sapiens) (P11712 whole entry, looked up): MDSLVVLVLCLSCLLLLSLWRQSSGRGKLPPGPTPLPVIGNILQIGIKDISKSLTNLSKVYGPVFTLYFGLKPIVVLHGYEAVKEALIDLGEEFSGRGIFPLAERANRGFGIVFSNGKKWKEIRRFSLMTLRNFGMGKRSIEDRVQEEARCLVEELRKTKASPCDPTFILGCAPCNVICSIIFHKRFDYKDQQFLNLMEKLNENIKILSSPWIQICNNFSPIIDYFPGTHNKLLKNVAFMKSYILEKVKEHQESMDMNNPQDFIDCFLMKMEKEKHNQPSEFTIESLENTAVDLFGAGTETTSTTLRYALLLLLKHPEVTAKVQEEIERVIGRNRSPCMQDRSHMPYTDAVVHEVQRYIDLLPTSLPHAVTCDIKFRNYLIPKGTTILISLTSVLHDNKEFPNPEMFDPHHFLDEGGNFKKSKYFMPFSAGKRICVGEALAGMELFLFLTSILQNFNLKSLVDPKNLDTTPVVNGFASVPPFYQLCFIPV
Sequence of Single-stranded DNA cytosine deaminase (Homo sapiens) (Q9GZX7 whole entry, looked up): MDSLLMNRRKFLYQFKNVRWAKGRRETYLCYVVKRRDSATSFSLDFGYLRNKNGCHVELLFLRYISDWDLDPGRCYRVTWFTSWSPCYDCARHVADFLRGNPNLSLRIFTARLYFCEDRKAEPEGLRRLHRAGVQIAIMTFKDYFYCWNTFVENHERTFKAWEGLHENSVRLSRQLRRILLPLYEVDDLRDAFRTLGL
Sequence of Cytochrome P450 2D6 (Homo sapiens) (P10635 whole entry, looked up): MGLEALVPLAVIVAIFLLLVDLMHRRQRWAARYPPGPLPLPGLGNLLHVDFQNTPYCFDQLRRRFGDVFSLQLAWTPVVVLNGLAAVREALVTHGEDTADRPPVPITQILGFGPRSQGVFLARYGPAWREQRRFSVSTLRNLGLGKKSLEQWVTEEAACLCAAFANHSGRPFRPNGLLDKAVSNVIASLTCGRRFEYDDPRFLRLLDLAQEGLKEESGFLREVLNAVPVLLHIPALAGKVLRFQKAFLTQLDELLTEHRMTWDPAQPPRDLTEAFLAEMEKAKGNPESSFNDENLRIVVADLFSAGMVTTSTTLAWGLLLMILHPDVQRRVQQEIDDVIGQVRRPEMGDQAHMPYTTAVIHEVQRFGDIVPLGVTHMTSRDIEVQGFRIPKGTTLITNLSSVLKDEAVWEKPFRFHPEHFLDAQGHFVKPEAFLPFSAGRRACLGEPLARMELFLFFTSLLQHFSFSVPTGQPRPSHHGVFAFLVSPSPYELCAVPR
Sequence of Cytochrome P450 3A4 (Homo sapiens) (P08684 whole entry, looked up): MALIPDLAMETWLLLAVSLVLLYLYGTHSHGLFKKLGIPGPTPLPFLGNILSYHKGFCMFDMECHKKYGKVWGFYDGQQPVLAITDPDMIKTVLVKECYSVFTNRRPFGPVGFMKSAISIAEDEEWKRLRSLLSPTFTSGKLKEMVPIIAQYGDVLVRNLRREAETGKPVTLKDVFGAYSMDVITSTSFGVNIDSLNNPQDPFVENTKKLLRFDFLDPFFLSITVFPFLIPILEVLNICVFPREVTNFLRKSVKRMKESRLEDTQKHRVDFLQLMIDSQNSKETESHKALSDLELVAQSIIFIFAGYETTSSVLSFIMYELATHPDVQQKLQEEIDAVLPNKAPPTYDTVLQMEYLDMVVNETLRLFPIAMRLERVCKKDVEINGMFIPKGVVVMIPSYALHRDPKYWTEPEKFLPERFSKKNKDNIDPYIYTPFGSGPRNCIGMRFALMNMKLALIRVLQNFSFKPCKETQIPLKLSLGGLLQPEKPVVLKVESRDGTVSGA

Structure (SMILES) | outcome [1] | outcome [2] | outcome [3] | outcome [4] | outcome [5] | Potency [6] | Potency [7] | Potency [8] | Potency [9] | Potency [10] | Potency [11] | Potency [12] | Potency [13] | Potency [14] | Potency [15] | Potency [16] | Potency [17] | outcome [18]
CC(=O)c1ccc2c(c1)N(CCCN(C)C)c1ccccc1S2 | inactive | inactive | inactive | inactive | inactive | inactive | 25.1 µM (active) | 0.436 µM (active) | inactive | inactive | – | – | – | – | – | – | – | –
CNCC(O)c1ccc(O)c(O)c1 (stereo unspecified) | inactive | inactive | inactive | inactive | – | – | – | – | inactive | inactive | inactive | inactive | inactive | inactive | – | – | – | –
CN1CCCCC1CCN1c2ccccc2Sc2ccc(S(C)=O)cc21 (stereo unspecified) | inactive | inactive | inactive | – | inactive | inactive | 12.6 µM (active) | 0.0219 µM (active) | inactive | – | – | – | – | – | – | – | – | –
CN(C)CC[C@@H](c1ccc(Cl)cc1)c1ccccn1 | inactive | inactive | inactive | – | – | – | – | 9.52 µM (active) | inactive | inactive | inactive | inactive | inactive | inactive | inactive | inactive | – | –
CC1(C)Oc2ccc(C#N)cc2[C@@H](N2CCCC2=O)[C@@H]1O | inactive | inactive | inactive | – | inactive | – | – | inactive | inactive | – | – | – | inactive | – | inactive | – | – | –
C#CCN(C)Cc1ccccc1 | inactive | inactive | inactive | inactive | inactive | – | – | inactive | inactive | inactive | inactive | inactive | inactive | inactive | – | inactive | – | –
COc1cc(C)c(Cc2cnc(N)nc2N)cc1OC | inactive | inactive | inactive | – | inactive | inactive | – | inactive | inactive | – | – | – | inactive | inactive | – | inactive | – | –
C[C@H](NC(CCc1ccccc1)C(=O)O)C(=O)N1CCC[C@H]1C(=O)O (stereo partly specified) | inactive | inactive | inactive | inactive | inactive | – | – | inactive | inactive | inactive | – | – | inactive | inactive | inactive | inactive | – | –
CC(=O)NC(Cc1ccccc1)C(=O)O (stereo unspecified) | inactive | inactive | inactive | – | inactive | – | – | inactive | inactive | – | – | – | inactive | inactive | inactive | inactive | inactive | inactive
CC(CN1c2ccccc2Sc2ccccc21)N(C)C (stereo unspecified) | inactive | inactive | inactive | inactive | inactive | – | – | 2.45 µM (active) | inactive | inactive | inactive | inactive | – | 16.8 µM (active) | – | – | – | –
